For seven compounds, residual activity results are on record in ChEMBL document CHEMBL2218924, “A broad activity screen in support of a chemogenomic map for kinase signalling research and drug discovery” (Biochem J, 2013).

Assay [1] deals with Vascular endothelial growth factor receptor 3 (Homo sapiens) (UniProt P35916). As to conditions: at 10 µM.
In assay [2] the target is Macrophage colony-stimulating factor 1 receptor (Homo sapiens) (UniProt P07333). As to conditions: at 1 µM.
Assay [3] has the same target. As to conditions: at 10 µM.
Assay [4] has as its target Tyrosine-protein kinase Fyn (Homo sapiens) (UniProt P06241). The note with it: at 1 µM.
For assay [5] the target is unchanged. The note with it: at 10 µM.
The target of assay [6] is T1, Mitogen-activated protein kinase kinase kinase kinase 2 (Homo sapiens) (UniProt Q12851).
T1 sequence (whole entry): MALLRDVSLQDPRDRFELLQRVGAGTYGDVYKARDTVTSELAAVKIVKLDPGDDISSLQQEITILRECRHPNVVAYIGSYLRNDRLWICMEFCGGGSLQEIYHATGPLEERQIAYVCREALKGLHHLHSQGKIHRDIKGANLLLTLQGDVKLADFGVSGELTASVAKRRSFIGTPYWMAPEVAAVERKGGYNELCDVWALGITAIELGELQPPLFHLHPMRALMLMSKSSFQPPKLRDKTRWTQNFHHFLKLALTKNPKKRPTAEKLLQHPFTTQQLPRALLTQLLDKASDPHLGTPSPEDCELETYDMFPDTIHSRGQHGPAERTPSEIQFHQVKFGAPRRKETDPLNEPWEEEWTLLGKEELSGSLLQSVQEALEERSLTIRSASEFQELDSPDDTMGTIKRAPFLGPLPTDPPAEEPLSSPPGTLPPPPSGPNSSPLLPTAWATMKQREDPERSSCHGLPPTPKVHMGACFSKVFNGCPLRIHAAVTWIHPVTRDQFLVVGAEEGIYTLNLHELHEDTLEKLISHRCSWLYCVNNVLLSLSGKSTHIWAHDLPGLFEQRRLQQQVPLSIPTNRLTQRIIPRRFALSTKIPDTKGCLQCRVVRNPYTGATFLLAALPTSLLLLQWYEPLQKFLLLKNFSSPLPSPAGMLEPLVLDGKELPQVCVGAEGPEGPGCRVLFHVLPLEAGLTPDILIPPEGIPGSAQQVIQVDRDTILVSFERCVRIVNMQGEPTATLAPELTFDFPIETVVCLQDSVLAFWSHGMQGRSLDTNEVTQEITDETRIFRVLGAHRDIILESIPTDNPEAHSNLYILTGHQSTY
The note with it: at 1 µM.

Assay [7] addresses T1, Mitogen-activated protein kinase kinase kinase kinase 2 (Homo sapiens). As to conditions: at 10 µM.
Assay [8] has as its target G protein-coupled receptor kinase 5 (Homo sapiens) (UniProt P34947). As to conditions: at 10 µM.
The target of assay [9] is G protein-coupled receptor kinase 6 (Homo sapiens) (UniProt P43250). As to conditions: at 10 µM.
Sequence of G protein-coupled receptor kinase 6 (Homo sapiens) (P43250 whole entry, looked up): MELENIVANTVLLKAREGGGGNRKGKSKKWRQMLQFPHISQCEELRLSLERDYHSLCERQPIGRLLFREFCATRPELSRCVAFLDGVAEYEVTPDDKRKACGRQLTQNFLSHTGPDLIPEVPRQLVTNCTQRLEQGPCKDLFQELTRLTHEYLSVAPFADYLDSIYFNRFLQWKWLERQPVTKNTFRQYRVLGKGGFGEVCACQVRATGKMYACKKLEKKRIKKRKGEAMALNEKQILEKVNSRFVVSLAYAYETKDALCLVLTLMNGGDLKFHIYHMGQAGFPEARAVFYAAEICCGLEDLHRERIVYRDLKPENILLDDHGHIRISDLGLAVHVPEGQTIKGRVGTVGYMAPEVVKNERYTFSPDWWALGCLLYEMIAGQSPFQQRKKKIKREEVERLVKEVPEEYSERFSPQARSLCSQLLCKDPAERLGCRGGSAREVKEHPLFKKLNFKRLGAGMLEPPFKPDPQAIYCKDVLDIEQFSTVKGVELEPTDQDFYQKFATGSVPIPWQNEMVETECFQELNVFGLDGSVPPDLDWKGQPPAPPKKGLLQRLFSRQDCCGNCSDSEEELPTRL
Assay [10] deals with T2, Rhodopsin kinase GRK7 (Homo sapiens) (UniProt Q8WTQ7).
T2 sequence (whole entry): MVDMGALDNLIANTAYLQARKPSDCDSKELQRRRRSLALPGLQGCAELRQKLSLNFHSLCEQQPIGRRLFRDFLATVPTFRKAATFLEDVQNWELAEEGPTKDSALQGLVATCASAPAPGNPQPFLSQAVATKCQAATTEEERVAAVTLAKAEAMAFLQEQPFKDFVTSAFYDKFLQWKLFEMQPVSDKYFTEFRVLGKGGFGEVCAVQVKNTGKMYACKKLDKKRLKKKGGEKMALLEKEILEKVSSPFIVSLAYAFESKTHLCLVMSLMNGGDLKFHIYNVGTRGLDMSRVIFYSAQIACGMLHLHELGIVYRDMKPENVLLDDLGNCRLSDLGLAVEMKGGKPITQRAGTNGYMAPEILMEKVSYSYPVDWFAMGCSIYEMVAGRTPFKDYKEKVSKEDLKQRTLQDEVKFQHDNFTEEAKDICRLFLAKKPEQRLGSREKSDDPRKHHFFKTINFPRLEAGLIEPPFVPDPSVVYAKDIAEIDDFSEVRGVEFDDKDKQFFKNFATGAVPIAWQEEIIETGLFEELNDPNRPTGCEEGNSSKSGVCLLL
As to conditions: at 1 µM.

The target of assay [11] is T2, Rhodopsin kinase GRK7 (Homo sapiens). The note with it: at 10 µM.
Assay [12] deals with Glycogen synthase kinase-3 alpha (Homo sapiens) (UniProt P49840). As to conditions: at 1 µM.
Sequence of Glycogen synthase kinase-3 alpha (Homo sapiens) (P49840 2-483 limits assumed): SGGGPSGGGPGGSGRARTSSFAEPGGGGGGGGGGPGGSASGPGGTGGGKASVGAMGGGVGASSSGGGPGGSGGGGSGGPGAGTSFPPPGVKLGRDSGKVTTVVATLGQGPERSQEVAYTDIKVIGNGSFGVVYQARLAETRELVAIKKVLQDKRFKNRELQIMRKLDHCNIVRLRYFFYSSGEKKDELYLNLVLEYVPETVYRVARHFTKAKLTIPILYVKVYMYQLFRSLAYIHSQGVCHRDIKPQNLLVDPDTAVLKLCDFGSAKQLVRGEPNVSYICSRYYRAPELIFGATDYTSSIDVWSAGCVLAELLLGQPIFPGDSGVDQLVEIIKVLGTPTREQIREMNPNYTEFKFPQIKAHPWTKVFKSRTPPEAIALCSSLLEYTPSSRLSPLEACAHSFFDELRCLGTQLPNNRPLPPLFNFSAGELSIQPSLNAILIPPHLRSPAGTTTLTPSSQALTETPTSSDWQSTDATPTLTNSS
The target is the same in assay [13]. As to conditions: at 10 µM.
Assay [14] deals with Glycogen synthase kinase-3 beta (Homo sapiens) (UniProt P49841). The note with it: at 1 µM.
The target is the same in assay [15]. The note with it: at 10 µM.
Assay [16] concerns the target Homeodomain-interacting protein kinase 1 (Homo sapiens) (UniProt Q86Z02). As to conditions: at 1 µM.
Assay [17] has the same target. As to conditions: at 10 µM.
The target in assay [18] is Homeodomain-interacting protein kinase 2 (Homo sapiens) (UniProt Q9H2X6). The note with it: at 1 µM.
The target is the same in assay [19]. As to conditions: at 10 µM.
For assay [20], the target named is Homeodomain-interacting protein kinase 3 (Homo sapiens) (UniProt Q9H422). As to conditions: at 1 µM.
Sequence of Homeodomain-interacting protein kinase 3 (Homo sapiens) (Q9H422 whole entry, looked up): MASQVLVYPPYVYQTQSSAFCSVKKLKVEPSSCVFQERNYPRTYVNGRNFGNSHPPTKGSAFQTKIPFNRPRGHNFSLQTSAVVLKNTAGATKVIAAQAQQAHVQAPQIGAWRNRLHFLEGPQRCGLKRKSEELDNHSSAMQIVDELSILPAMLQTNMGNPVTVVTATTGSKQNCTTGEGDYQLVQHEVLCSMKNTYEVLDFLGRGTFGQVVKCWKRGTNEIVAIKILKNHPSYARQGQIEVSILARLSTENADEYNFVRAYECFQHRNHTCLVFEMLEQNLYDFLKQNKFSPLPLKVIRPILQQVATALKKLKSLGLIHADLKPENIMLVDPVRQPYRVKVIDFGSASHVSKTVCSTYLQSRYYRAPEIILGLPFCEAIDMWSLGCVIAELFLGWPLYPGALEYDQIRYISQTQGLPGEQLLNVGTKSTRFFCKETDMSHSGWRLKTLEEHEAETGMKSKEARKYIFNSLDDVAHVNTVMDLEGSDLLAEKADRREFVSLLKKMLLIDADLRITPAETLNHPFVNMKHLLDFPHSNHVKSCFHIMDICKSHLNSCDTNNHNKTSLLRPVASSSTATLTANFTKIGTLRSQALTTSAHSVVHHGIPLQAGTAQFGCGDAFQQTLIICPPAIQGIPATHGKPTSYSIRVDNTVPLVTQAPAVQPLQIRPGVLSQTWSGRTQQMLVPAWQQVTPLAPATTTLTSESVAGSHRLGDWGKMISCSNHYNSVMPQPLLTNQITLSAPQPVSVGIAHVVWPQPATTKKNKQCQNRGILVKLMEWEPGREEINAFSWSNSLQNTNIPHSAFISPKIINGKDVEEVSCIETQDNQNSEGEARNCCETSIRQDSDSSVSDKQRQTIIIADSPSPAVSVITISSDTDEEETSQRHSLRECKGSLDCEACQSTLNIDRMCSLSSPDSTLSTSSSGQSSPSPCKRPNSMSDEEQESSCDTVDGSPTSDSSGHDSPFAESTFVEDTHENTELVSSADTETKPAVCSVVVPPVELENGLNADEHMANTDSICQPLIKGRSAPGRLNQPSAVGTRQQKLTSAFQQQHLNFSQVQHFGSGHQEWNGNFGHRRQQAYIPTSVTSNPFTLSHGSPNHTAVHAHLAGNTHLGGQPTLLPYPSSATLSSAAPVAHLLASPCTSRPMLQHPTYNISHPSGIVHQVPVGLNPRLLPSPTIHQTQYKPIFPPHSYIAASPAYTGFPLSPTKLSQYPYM

Sequence of Homeodomain-interacting protein kinase 1 (Homo sapiens) (Q86Z02 whole entry, looked up): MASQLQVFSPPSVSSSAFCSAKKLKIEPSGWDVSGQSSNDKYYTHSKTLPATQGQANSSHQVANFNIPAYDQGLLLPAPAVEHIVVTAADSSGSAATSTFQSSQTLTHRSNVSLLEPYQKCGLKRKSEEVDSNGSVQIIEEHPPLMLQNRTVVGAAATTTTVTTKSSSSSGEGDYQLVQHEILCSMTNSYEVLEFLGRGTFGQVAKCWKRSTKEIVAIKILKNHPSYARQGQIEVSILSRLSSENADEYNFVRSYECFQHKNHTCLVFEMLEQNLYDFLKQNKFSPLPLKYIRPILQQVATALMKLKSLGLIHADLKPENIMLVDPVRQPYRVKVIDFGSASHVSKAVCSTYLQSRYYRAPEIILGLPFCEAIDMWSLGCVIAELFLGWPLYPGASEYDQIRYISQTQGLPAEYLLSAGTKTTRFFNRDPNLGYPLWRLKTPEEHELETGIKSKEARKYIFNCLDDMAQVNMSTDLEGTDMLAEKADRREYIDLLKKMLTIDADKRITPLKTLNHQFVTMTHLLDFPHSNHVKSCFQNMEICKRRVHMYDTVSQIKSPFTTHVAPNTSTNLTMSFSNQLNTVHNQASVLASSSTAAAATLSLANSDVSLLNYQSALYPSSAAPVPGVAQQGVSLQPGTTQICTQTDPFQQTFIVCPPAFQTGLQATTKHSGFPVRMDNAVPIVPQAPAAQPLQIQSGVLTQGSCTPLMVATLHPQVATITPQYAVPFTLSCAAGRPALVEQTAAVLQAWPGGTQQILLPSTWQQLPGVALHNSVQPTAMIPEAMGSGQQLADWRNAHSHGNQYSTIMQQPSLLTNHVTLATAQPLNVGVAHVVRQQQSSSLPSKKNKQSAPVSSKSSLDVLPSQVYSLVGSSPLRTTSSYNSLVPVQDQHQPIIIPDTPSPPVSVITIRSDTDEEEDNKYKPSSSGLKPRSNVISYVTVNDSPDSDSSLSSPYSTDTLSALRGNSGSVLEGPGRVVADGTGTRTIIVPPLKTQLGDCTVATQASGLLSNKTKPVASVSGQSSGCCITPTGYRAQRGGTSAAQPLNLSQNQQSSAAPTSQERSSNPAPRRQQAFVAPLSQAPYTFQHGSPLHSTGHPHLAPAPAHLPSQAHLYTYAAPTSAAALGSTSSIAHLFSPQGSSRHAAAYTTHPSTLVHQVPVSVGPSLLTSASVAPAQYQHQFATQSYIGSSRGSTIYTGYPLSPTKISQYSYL
Sequence of G protein-coupled receptor kinase 5 (Homo sapiens) (P34947 whole entry, looked up): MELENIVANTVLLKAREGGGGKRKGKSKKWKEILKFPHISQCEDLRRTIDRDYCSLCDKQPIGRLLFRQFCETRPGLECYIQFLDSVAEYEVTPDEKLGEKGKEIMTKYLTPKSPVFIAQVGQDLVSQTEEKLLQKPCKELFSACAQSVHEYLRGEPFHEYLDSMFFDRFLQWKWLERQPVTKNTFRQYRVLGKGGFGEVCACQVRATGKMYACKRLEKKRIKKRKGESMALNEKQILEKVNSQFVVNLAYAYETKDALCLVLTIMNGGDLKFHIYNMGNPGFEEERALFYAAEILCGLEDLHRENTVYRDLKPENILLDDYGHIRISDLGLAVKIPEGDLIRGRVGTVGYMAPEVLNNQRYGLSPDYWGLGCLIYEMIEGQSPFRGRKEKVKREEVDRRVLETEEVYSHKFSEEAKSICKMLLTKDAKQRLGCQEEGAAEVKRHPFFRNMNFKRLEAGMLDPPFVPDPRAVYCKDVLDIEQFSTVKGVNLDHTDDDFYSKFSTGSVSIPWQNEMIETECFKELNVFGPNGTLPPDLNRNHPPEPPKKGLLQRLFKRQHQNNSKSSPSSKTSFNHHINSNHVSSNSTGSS
Sequence of Macrophage colony-stimulating factor 1 receptor (Homo sapiens) (P07333 whole entry): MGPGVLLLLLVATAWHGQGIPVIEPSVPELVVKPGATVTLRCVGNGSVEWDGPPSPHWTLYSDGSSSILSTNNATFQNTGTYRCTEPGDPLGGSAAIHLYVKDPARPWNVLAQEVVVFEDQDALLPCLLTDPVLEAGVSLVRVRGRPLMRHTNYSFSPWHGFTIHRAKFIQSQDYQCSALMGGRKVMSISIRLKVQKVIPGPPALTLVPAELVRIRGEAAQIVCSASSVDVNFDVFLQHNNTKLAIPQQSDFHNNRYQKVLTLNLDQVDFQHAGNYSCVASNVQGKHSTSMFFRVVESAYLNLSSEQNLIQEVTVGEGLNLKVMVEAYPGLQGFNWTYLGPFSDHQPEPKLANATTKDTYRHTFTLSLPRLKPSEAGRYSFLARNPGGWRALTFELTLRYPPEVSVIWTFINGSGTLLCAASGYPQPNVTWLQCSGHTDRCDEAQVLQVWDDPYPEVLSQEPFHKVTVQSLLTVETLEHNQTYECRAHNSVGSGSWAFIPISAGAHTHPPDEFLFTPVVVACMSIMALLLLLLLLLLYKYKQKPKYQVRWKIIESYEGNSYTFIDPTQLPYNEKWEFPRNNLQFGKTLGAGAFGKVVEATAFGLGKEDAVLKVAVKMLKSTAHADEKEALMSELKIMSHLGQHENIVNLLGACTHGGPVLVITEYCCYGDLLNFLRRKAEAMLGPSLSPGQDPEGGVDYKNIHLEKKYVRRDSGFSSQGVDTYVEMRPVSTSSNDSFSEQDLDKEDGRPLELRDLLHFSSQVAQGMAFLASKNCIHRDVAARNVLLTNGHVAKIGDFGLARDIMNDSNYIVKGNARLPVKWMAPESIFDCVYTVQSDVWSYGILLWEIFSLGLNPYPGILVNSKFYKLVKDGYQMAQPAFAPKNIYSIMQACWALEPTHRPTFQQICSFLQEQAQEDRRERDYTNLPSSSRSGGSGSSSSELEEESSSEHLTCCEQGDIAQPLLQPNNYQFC

As to `CC(C)n1cnc2/c(=N/c3cccc(Cl)c3)nc(NCCO)[nH]c21`, the residual activity in assay [1] was 5%; in assay [2], 83%; in assay [3], 39%; in assay [4], 21%; in assay [5] it was 3%; in [6], 35%. Moreover, the residual activity worked out at 19% in [7]; 61% in [8]; 53% in assay [9]; 76% in assay [10]; 20% in assay [11]; 98% in [12]. Besides, the residual activity was 69% in assay [13]; 122% in [14]; 88% in [15]; 98% in assay [16]; 73% in assay [17]; 89% in assay [18]. Moreover, the residual activity in [19] came out at 56%.
As for `Cc1nc2cc3nc(-c4cccs4)cnc3cc2n1C`, the residual activity in assay [1] is 2%; in assay [2] it was 52%; in assay [3], 8%; in assay [4] it was 103%; in assay [5] it was 69%; in assay [6], 110%. Moreover, the residual activity turned out to be 85% in assay [7]; 77% in assay [8]; 92% in [9]; 113% in [10]; 78% in [11]; 136% in assay [12]. The residual activity was 109% in assay [13]; 101% in assay [14]; 81% in assay [15]; 107% in [16]; 106% in assay [17]; 104% in [18]. Further, the residual activity in [19] was found to be 73%; in assay [20] it was 92%.
As to `O=c1cc(-c2cccc3c2Sc2ccccc2S3)oc(N2CCOCC2)c1`, the residual activity worked out at 69% in [1]; 101% in assay [2]; 74% in assay [3]; 91% in [4]; 94% in [5]; 101% in assay [6]. The residual activity was 101% in [7]; 99% in assay [8]; 101% in assay [9]; 96% in assay [10]; 97% in [11]; 86% in [12]. Moreover, the residual activity worked out at 35% in [13]; 106% in assay [14]; 66% in [15]; 105% in assay [16]; 99% in [17]; 98% in [18]. Further, the residual activity in assay [19] worked out at 77%; in assay [20], 96%.
As for `Cc1nc(-c2ccccc2)c(-c2ccncc2)o1`, the residual activity in assay [1] turned out to be 0%; in assay [2] it was 90%; in assay [3], 86%; in [4], 90%; in assay [5], 69%; in assay [6] it was 91%. For the same compound, the residual activity stood at 77% in assay [7]; 107% in assay [8]; 97% in [9]; 105% in [10]; 103% in [11]; 92% in assay [12]. In addition, the residual activity in [13] was found to be 85%; in [14], 111%; in [15], 78%; in [16], 107%; in [17] it was 102%; in [18] it was 94%. Also, the values for the residual activity in [19] and in assay [20] were 77% and 97%, respectively.
As to `O=C(O)c1ccc2c3c1cccc3c(=O)n1c3ccccc3nc21`, the residual activity in assay [1] turned out to be 43%; in assay [2], 102%; in assay [3], 75%; in assay [4], 80%; in assay [5], 59%; in [6] it was 38%. Besides, the residual activity in [7] came out at 21%; in assay [8] it was 70%; in assay [9], 91%; in assay [10], 102%; in assay [11], 80%; in assay [12], 98%. For the same compound, the residual activity in assay [13] came to 35%; in assay [14], 98%; in [15], 41%; in assay [16], 104%; in [17], 69%; in assay [18], 70%. The residual activity is 24% in [19] and 101% in [20].
Take `O=C1NC(=O)c2c1c1c3ccccc3[nH]c1c1[nH]c3cc(Br)ccc3c21`: the residual activity in assay [1] was 3%; in [2] it was 78%; in assay [3], 68%; in [4] it was 85%; in assay [5] it was 62%; in assay [6] it was 88%. In addition, the residual activity in assay [7] was 74%; in assay [8] it was 89%; in assay [9], 89%; in [10] it was 96%; in assay [11], 79%; in assay [12] it was 92%. In addition, the residual activity in assay [13] worked out at 30%; in assay [14] it was 103%; in assay [15], 57%; in assay [16], 102%; in assay [17] it was 96%; in assay [18], 101%. Moreover, the residual activity in assay [19] is 85%; in [20], 92%.
For the compound `O=C1Nc2ccccc2/C1=C1/Nc2ccccc2/C1=N\OCCC(O)CO` (centres undefined), the residual activity in [1] is 0%; in [2], 1%; in [3] it was 1%; in assay [4] it was -1%; in [5] it was 2%; in assay [6] it was 20%. For the same compound, the residual activity in [7] stood at 4%; in assay [8] it was 63%; in assay [9], 72%; in [10], 60%; in assay [11], 33%; in assay [12], 4%. Also, the residual activity in assay [13] stood at 0%; in assay [14], 6%; in assay [15], 6%; in assay [16], 77%; in [17] it was 50%; in assay [18], 40%. For the same compound, the residual activity was 7% in [19] and 70% in assay [20].
